In PubChem BioAssay AID1347075 (National Center for Advancing Translational Sciences (NCATS), 2019):
“And” between values parts separate entries of the source, which are not always exact repeats. Equal values may be shown once. About 5,500 (1.4%) of roughly 400,000 compounds were called active. A call without a number means that no potency is given here. Roughly 9% stayed inconclusive and do not appear here. Calls come from the whole dose curve; as a rule, active = well fitted cell-killing curve with a large enough effect; inconclusive = small, poorly fitted or top-dose-only effect, or effect the other way; inactive = flat fitted curve, though single readings scatter. The sample as a whole holds a higher share of actives than the screen did.

Assay: qHTS assay for MDR1-selective chemotherapeutics: Primary screen using the parental adenocarcinoma cell KB-3-1; note: nearly all actives have a fitted effect of over 60% in size
Details: KB-3-1 viability, CellTiter-Glo ATP luminescence, 72 h; series mostly up to 46.1 µM
Method in brief: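 Parental KB-3-1 adenocarcinoma cells in phenol-red-free DMEM with 10% FBS were pin-treated with compounds at several concentrations, incubated 72 h at 37 °C, and viability read by CellTiter-Glo luminescence; concentration-effect curves were fitted after normalization.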
Potency is the fitted concentration of half-maximal effect.

SMILES	Potency
CCn1c(=O)c2cc(C(=O)NCCc3ccc(Cl)cc3)sc2c2ccccc21	inactive
CCc1ccc2oc(-c3ccc(C)c(NC(=O)/C=C/c4ccco4)c3)nc2c1	inactive
CCc1ccc2oc(-c3ccc(NC(=O)c4cc5ccccc5o4)cc3)nc2c1	inactive
CC1CCN(c2nc3ccc(C(=O)N4CCN(c5ccccc5)CC4)cc3s2)CC1	inactive
CC(C)c1ccc(NC(=O)c2cc(S(=O)(=O)N3CCc4ccccc4C3)ccc2F)cc1	inactive
CC(=O)c1c(C)[nH]c(C(=O)COc2ccc3c(C)cc(=O)oc3c2)c1C	14.6 µM (active)
C=CCn1c(SCC(=O)NC(=O)Cc2ccccc2)nc2ccccc2c1=O	inactive
COc1cc2nc(SCc3ccc(F)cc3)n3nc(CCn4c(C)nc5ccccc54)nc3c2cc1OC	inactive
CCOC(=O)CN1C(C(=O)c2ccccc2)=C(OC(=O)C(C)(C)C)c2ccccc2S1(=O)=O	inactive
CC(=O)Nc1cnc(-c2ccc(O)cc2C)cn1	inactive
CCc1ccccc1NS(=O)(=O)c1ccc2nc(-c3ccccc3)[nH]c2c1	inactive
COc1ccc(S(=O)(=O)c2cn(C)c3cc(N4CCCCC4)c(F)cc3c2=O)cc1	inactive
COc1cccc(NC(=O)CSc2cc(=O)n(C)c3ccc(Cl)cc23)c1	inactive
COc1ccc(C2=Nn3c(nnc3-c3ccccc3OC)SC2)cc1OC1CCCC1	2.31 µM (active)
CC(C)c1cc(C(=O)N/N=C/C(Br)=C/c2ccccc2)n[nH]1	10.3 µM (active)
CCOc1cc(/C=C(\C#N)c2nc(-c3cccs3)c(NC(C)=O)s2)ccc1O	8.2 µM (active)
COc1ccc(C(=O)NCC(c2ccc(N(C)C)cc2)N2CCc3ccccc32)c(OC)c1 (configuration not stated)	inactive
CCOC(=O)C1CCCN(C(=O)c2ccc(-n3ccc4ccccc43)s2)C1 (configuration not stated)	inactive
CCOc1ccccc1CNC(=O)C1CCCN(S(=O)(=O)c2ccc3c(ccn3C)c2)C1 (configuration not stated)	inactive
CCC(Oc1ccccc1)C(=O)OCC(=O)Nc1c(C)nn(-c2ccccc2)c1C (configuration not stated)	inactive
Cc1csc(NC(=S)Nc2cccc(Cl)c2)n1	20.6 µM (active)
COc1ccccc1CNC(=O)CCCCn1c(=O)c2ccccc2n(CC(=O)Nc2cc(Cl)ccc2C)c1=O	inactive
O=C(NC1=CC(=O)c2ccccc2C1=O)c1ccccc1	16.4 µM (active)
COCCNC(=O)c1ccc2c(c1)N=C(C)c1cc(C)ccc1S2	0.651 µM (active)
Cc1ccc(Nc2ccc3cc(S(=O)(=O)N4CCCCC4)ccc3n2)cc1F	inactive

SMILES	Potency
O=C(NNC(=O)c1ccc(Cl)nc1)c1ccc(Br)cc1	inactive
CCC(=O)N1CCc2cc(CNC(=O)Nc3ccccc3Cl)ccc21	inactive
CC1CCCCN1S(=O)(=O)c1ccc(S(=O)(=O)N(CC(=O)Nc2ccccc2)Cc2cccs2)cc1 (configuration not stated)	inactive
N#Cc1ccc[n+](CC(=O)c2ccc(O)c(O)c2)c1	inactive
CCCN(C(=O)Cn1ncc2c([nH]c3ccc(C)cc32)c1=O)c1ccccc1C	inactive
Cc1ccc(C)c(N2CCN(C(=O)CN3C(=O)COc4ccc(S(=O)(=O)N5CCCCCC5)cc43)CC2)c1	inactive
O=C(Nc1ccc(Cl)cc1)c1cnn2c1NC(=C1CC1)C=C2C(F)F	inactive
O=c1c2cccnc2n(Cc2cccc(F)c2)c(=O)n1Cc1ccccc1Cl	inactive
CN(C(=O)CSc1nc2ccccc2n1Cc1ccccc1C#N)c1ccccc1	inactive
CCOC(=O)c1ccc2c(c1)nc(C)n2CC	inactive
CC1=C(C)CC(C(=O)NNC(=O)c2ccccc2O)C(C(=O)O)C1 (configuration not stated)	inactive
CCN(CC)CCNc1ccc(Cl)cc1[N+](=O)[O-]	inactive
COc1ccc(Cl)cc1NC(=O)CSc1nc2ccccc2c2nc(-c3ccccc3)nn12	inactive
CC1=CC(C)(C)NC(=S)N1NC(=O)c1ccccc1Cl	inactive
C=CCn1c(SCC(=O)NCCCO)nc2sc3c(c2c1=O)CCC3	inactive
Cc1cc(C(=O)Nc2cccc(C(F)(F)F)c2)c2c(C)nn(-c3cccc(F)c3)c2n1	18.4 µM (active)
O=C(c1ccc(Oc2ccc(Cl)cc2)c([N+](=O)[O-])c1)N1CCCC1	inactive
CC(=O)c1cccc(NC(=O)c2nc(-c3ccccc3)n(-c3cccc(C)c3)n2)c1	inactive
Cc1ccc(F)cc1NC(=O)CCSc1nc(-c2ccco2)cc(C(F)(F)F)n1	inactive
Cc1ccc(CNC(=O)COc2ccc3c(c2)CCC3)cc1	inactive
CCc1cccc(C)c1NC(=S)N(CCCN1CCN(C)CC1)Cc1cccs1	inactive
O=C(Oc1ccc(-c2nc(-c3ccccn3)no2)cc1)c1ccccc1	7.31 µM (active)
CCOCCCNC(=O)c1cn(CC)c2ccc(S(=O)(=O)N3CCc4ccccc4C3)cc2c1=O	inactive
O=C1C[C@H]2C=CCc3cccc(c32)CN1Cc1ccccc1	inactive
Cc1cccc(NS(=O)(=O)c2ccc(-c3cnc(C4CC4)o3)cc2)c1	1.46 µM (active)

SMILES	Potency
CCCOc1ccc(C(=O)C(CCC(CNCC)C(=O)c2ccc(OCCC)cc2)CNCC)cc1 (configuration not stated)	5.17 µM (active)
CC(C)(C)NC(=O)CSc1nc(-c2ccc(F)cc2)cc(C(F)(F)F)n1	inactive
N#C/C=C/N1CCN(Cc2ccc3c(c2)OCO3)CC1	inactive
O=C1CC(c2ccc(F)cc2F)c2cc3c(cc2N1)OCO3 (configuration not stated)	inactive
Cc1cc(C(=O)CSc2nc(N)cc(=O)[nH]2)c(C)n1-c1cccc(F)c1	5.8 µM (active)
OC(Cc1ccc2ccccc2n1)c1ccc(Cl)c(Cl)c1 (configuration not stated)	inactive
COc1ccc(CNc2nnnn2C)cc1	inactive
Cc1nc2nc(SCC(=O)N(Cc3ccccc3)C(C)C)nn2c(C)c1Cc1ccccc1Cl	inactive
CC(C)(O)c1ccccc1CC[C@H](SCC1(CC(=O)O)CC1)c1cccc(/C=C/c2ccc3ccc(Cl)cc3n2)c1	inactive
COc1cccc(CNC(=O)C2CCC(CNS(=O)(=O)c3cccs3)CC2)c1 (configuration not stated)	inactive
Cc1ccc(CNC(=O)c2c(O)nc3c(C)cccn3c2=O)cc1	inactive
CCc1c(C)nc2c(-c3ccccc3)c(C)nn2c1Nc1ccc(NC(C)=O)cc1	inactive
O=C(NCc1cccnc1)C(=O)NCC(c1cccnc1)N1CCN(c2ccccc2)CC1 (configuration not stated)	inactive
Cc1ccc(CN2CCCn3nc(C(=O)NCc4ccccc4Cl)cc3C2=O)cc1	inactive
[O-][n+]1ccc(OCc2ccccc2)cc1	inactive
CC(NC(=O)c1cccc2ccccc12)c1ccc2c(c1)CCCC2 (configuration not stated)	10.3 µM (active)
CSc1ccc(CCNC(=O)c2cc(C)nc3c2c(C)nn3-c2cccc(F)c2)cc1	inactive
CN(C)Cc1cn(-c2ccccc2)nc1-c1ccccc1	inactive
CCOC(=O)c1ccc(NC(=O)CCS(=O)(=O)c2ccc3c(c2)oc(=O)n3C)cc1	inactive
COc1ccccc1CNC(=O)c1ccc(NC(=O)N2CC(C)Sc3ccccc32)cc1 (configuration not stated)	inactive
CCOC(=O)c1cc2occc2n1CC(=O)NC1CCC(C)CC1 (configuration not stated)	inactive
Cc1ccc(C)c(N2CCN(C(=O)Cn3ncc4c(=O)oc5ccc(C)cc5c43)CC2)c1	inactive
Cc1ccc(Cl)cc1NC(=O)CCS(=O)(=O)c1ccc(Br)s1	inactive
CC(C)C1C(=O)N(Cc2cn(CCC3OCCO3)nn2)CCS(=O)(=O)N1Cc1ccc(-c2ccccc2C(F)(F)F)cc1 (configuration not stated)	inactive
CCn1c(/C=C/Nc2ccccc2)[n+](CC)c2ccc(C(=O)OCC(F)(F)F)cc21	18.4 µM (active)

SMILES	Potency
c1ccc(CNCc2ccc(CNCc3ccccc3)cc2)cc1	inactive
O=S(=O)(NC1CC1)c1ccc(Cl)cc1	inactive
COc1ccc(C)c(Cn2c(-c3nonc3N)nc3ccccc32)c1	2.31 µM (active)
CNCCCOc1cc2nc(N3CCCN(C)CC3)nc(NC3CCN(C)CC3)c2cc1OC	inactive
Cc1ccc(C(=O)Cn2cccn2)cc1	inactive
CCN(CC)c1ccc(NC(=O)CN2CCN(CC(=O)Nc3ccc(Cl)cc3)CC2)cc1	inactive
Nc1nc(N)c(N=O)c(N)n1	inactive
O=C(c1cc(Cl)cc(Cl)c1)N1CCC(=O)N(C(COCc2ccccc2)Cc2ccccc2)CC1 (configuration not stated)	inactive
COc1cc(C2c3cc4c(cc3C(O)C3COC(=O)C23)OCO4)cc(OC)c1OC (configuration not stated)	146 nM (active) and 164 nM (active)
S=C(NCCCc1cnc[nH]1)NCCCN(Cc1ccc(Cl)c(Cl)c1)c1ccc(Br)cn1	13 µM (active)
O=S1(=O)CCOC[C@H](CC2CCCCC2)N1Cc1ccc(F)cc1	16.4 µM (active)
Cc1csc(NCC(=O)c2c[nH]c3ccccc23)n1	inactive
COCCNc1nc(N)c([N+](=O)[O-])c(N2CCCCCC2)n1	inactive
O=C(Nc1cccc(S(=O)(=O)Nc2ccc(Cl)cc2)c1)c1ccc2c(c1)OCCO2	8.2 µM (active)
Cc1nnc(N2CCC(C(=O)Nc3ccc(F)cc3)CC2)c2nn(-c3ccc(Cl)cc3)c(C)c12	inactive
CCOC(=O)c1nc(-c2ccc3c(c2)OCO3)[nH]c1C	13 µM (active)
CCN(CC)S(=O)(=O)c1ccc(N2CCOCC2)c(NC(=O)c2ccc(=O)n(C)n2)c1	inactive
CC[C@]1(O)C[C@@H]2CN(CCc3c([nH]c4ccccc34)[C@@](C(=O)OC)(c3cc4c(cc3OC)N(C)[C@H]3[C@@](O)(C(=O)OC)[C@H](OC(C)=O)[C@]5(CC)C=CCN6CC[C@]43[C@@H]65)C2)C1	0.164 µM (active)
COc1ccc(-c2cc(C(F)(F)F)nc(SCC(=O)N(C)Cc3ccccc3)n2)cc1OC	inactive
COc1ccc(/C=C2\N=C3CCCN3C2=O)cc1	inactive
CCOC(=O)C(Cc1ccccc1)NC(=O)CCc1c(C)nc2c(c(C)nn2-c2ccc(C)c(C)c2)c1C (configuration not stated)	inactive
COc1ccc(Nc2ncc(C(=O)N3CCN(c4ccccc4OC)CC3)c3ccccc23)cc1	inactive
